This note sets out measurements from PubChem BioAssay (NCI).

The structures appear in SMILES notation. About 83,000 compounds went through this panel and 20% of them were active in at least one assay; those are over-represented in the sample as a whole.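 Activity criterion: percent growth below 10, measured after cells in 96-well plates were exposed to a single compound concentration for 48 hours.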 A number with no mark means an inactive call. The source made the active and inactive calls.

Among the test systems are NCI-H23 lung; NCI-H226 lung; NCI-H322M lung; HOP-62 NSCLC; NCI-H460 lung; NCI-H522 lung; A549/ATCC NSCLC; 786-0 renal; COLO 205 colon; DU-145 prostate; K-562 leukemia; MALME-3M melanoma; MDA-MB-231 breast; RXF 393 renal; SF-268 CNS; SF-295 CNS; SF-539 CNS; UACC-257 melanoma; M14 melanoma.
Assay in all cases: NCI-60 one-dose screen, 48 h (100 = growth as untreated, 0 = no growth, -100 = all killed)
Settings in all cases: 10 µM unless noted

`O=C(/C=C/Nc1ccc2oc(=O)ccc2c1)c1cc2cc(Br)ccc2oc1=O`: the growth in the test on NCI-H23 lung is 98.8%; with NCI-H226 lung, 101%; with NCI-H322M lung it was 104%; in the test with HOP-62 NSCLC, 95.4%; in the test on NCI-H460 lung it was 114%; with NCI-H522 lung, 101%. The growth in the test on A549/ATCC NSCLC was 101%; in the test on 786-0 renal, 103%; with COLO 205 colon, 131%; in the test on DU-145 prostate, 122%; in the test with K-562 leukemia, 110%; with MALME-3M melanoma it was 95.2%. Further, the growth in the test on MDA-MB-231 breast was 94.1%; in the test on RXF 393 renal, 121%; in the test with SF-268 CNS, 107%; in the test with SF-295 CNS it was 102%; with SF-539 CNS it was 97.4%; in the test on UACC-257 melanoma, 91.2%. In the test with M14 melanoma, the growth is 99.4%.

With `COc1ccc(/C=C/c2n(Cc3ccc4ccccc4c3)c3ccccc3[n+]2Cc2ccc3ccccc3c2)cc1`, the growth in the test on NCI-H23 lung was -92.2% (active); with NCI-H226 lung, -45% (active); with NCI-H322M lung, -96.2% (active); in the test with HOP-62 NSCLC, -76.4% (active); in the test with NCI-H460 lung it was -85.6% (active); with NCI-H522 lung, -91% (active). Moreover, the growth was -88.5% (active) in the test on A549/ATCC NSCLC; -85.7% (active) in the test on 786-0 renal; -86.8% (active) in the test with COLO 205 colon; -93.1% (active) in the test with DU-145 prostate; 1.11% (active) in the test on K-562 leukemia; -85.7% (active) with MALME-3M melanoma. Further, the growth in the test with MDA-MB-231 breast is -86.5% (active); with RXF 393 renal, -74.7% (active); with SF-268 CNS, -80.5% (active); in the test on SF-295 CNS, -95.8% (active); in the test on SF-539 CNS, -95.5% (active); in the test with UACC-257 melanoma it was -91.7% (active). Moreover, the growth with M14 melanoma is -88.3% (active).

For the molecule `C=C1CCC2C3(C)COC(c4ccccc4)OC3CCC2(C)C1CC(Sc1ccccc1)C1=CCOC1=O` (configuration not stated), the growth in the test with NCI-H23 lung is 44.2%; in the test with NCI-H226 lung, 10.6%; in the test on NCI-H322M lung, 80.5%; in the test on HOP-62 NSCLC, 88.6%; in the test with NCI-H460 lung, 84.6%; in the test with NCI-H522 lung, 3.01% (active). The growth in the test on A549/ATCC NSCLC was 35.3%; with 786-0 renal, 52.3%; in the test on COLO 205 colon, 71.3%; in the test on DU-145 prostate, 70.6%; with K-562 leukemia, 7.88% (active); in the test with MALME-3M melanoma, 92.8%. Besides, the growth with MDA-MB-231 breast was 62.5%; in the test on RXF 393 renal, 72.7%; in the test on SF-268 CNS, 83.3%; in the test with SF-295 CNS, 62.7%; with SF-539 CNS, 17.7%; in the test with UACC-257 melanoma, 63.8%. In the test on M14 melanoma, the growth was 53.7%.

For the molecule `C=C1CC[C@@H]2[C@]3(C)COC(c4cn[nH]c4-c4cccc(Cl)c4)O[C@@H]3CC[C@@]2(C)[C@@H]1C/C=C1/C(=O)OCC1O` (some centres not stated), the growth was -79.8% (active) in the test with NCI-H23 lung; -91.1% (active) in the test with NCI-H226 lung; 37.9% with NCI-H322M lung; 0.166% (active) with HOP-62 NSCLC; -3.88% (active) in the test with NCI-H460 lung; -60% (active) with NCI-H522 lung. For the same molecule, the growth in the test with A549/ATCC NSCLC is -19.2% (active); in the test with 786-0 renal, -92.7% (active); in the test with COLO 205 colon, -35% (active); with DU-145 prostate, 25.5%; in the test with K-562 leukemia, 5% (active); in the test with MALME-3M melanoma, -50.7% (active). The growth is -52.7% (active) in the test on MDA-MB-231 breast; -91% (active) with RXF 393 renal; 34.3% with SF-268 CNS; -32.8% (active) in the test on SF-295 CNS; -89.8% (active) in the test on SF-539 CNS; -33.1% (active) in the test on UACC-257 melanoma. Also, the growth in the test on M14 melanoma is -73.4% (active).

With `Cc1ccc(S(=O)(=O)c2nc(S(=O)(=O)c3ccc(C)cc3)c(N3CCN(C)CC3)s2)cc1`, the growth was 56% in the test on NCI-H23 lung; 67.3% with NCI-H226 lung; 67.3% in the test on NCI-H322M lung; 99.9% in the test on HOP-62 NSCLC; 40.1% in the test with NCI-H460 lung; 15.2% in the test with NCI-H522 lung. In addition, the growth in the test on A549/ATCC NSCLC is 59.5%; with 786-0 renal, 47.5%; with COLO 205 colon, 78%; in the test on DU-145 prostate it was 52.6%; in the test with K-562 leukemia, 15.7%; with MALME-3M melanoma it was 73.5%. Also, the growth with MDA-MB-231 breast is 84.4%; with RXF 393 renal, 30.3%; in the test with SF-268 CNS it was 78.7%; in the test on SF-295 CNS, 102%; in the test with SF-539 CNS, 57.5%; in the test with UACC-257 melanoma it was 85.8%. Further, the growth with M14 melanoma was 74%.

Turning to `COc1ccc(-c2ccnc(SCc3cc4ccccc4[nH]c3=O)n2)cc1OC`, the growth in the test with NCI-H23 lung is 15.6%; in the test on NCI-H226 lung, -23.1% (active); with NCI-H322M lung, -51.5% (active); in the test with HOP-62 NSCLC, -53.5% (active); with NCI-H460 lung, 8.25% (active); in the test with NCI-H522 lung, -21.2% (active). For the same molecule, the growth was 11.7% with A549/ATCC NSCLC; -25.4% (active) in the test with 786-0 renal; 4.51% (active) in the test with COLO 205 colon; 36.4% in the test on DU-145 prostate; 62.9% in the test on K-562 leukemia; 8.86% (active) in the test with MALME-3M melanoma. In addition, the growth in the test with MDA-MB-231 breast was -51.8% (active); in the test with RXF 393 renal it was -30.4% (active); in the test with SF-268 CNS it was 23%; in the test on SF-295 CNS, -78.3% (active); in the test on SF-539 CNS, -84.7% (active); in the test on UACC-257 melanoma, 29.5%. Further, the growth with M14 melanoma is 45.4%.

For `O=c1[nH]c2ccc(Cl)cc2cc1CSc1nccc(-c2ccc(Cl)cc2)n1`, the growth in the test on NCI-H23 lung is 53.9%; in the test with NCI-H226 lung, 8.77% (active); in the test on NCI-H322M lung, 56.8%; in the test with HOP-62 NSCLC, 7.77% (active); in the test with NCI-H460 lung, 36.6%; with NCI-H522 lung, 33.6%. The growth was 50.1% with A549/ATCC NSCLC; 49.8% with 786-0 renal; 71.7% in the test with COLO 205 colon; 78.9% in the test with DU-145 prostate; 64.7% in the test on K-562 leukemia; 51% in the test with MALME-3M melanoma. Moreover, the growth with MDA-MB-231 breast is 45.7%; in the test with RXF 393 renal, 35.3%; in the test with SF-268 CNS it was 54.3%; in the test with SF-295 CNS, 16.8%; in the test with SF-539 CNS it was 3.24% (active); with UACC-257 melanoma it was 60.9%. In addition, in the test with M14 melanoma, the growth is 71.1%.

As to `O=C(N1c2ccccc2Sc2ccccc21)n1ccc2cccnc21`, the growth in the test with NCI-H23 lung is 77.9%; with NCI-H226 lung it was 81%; with NCI-H322M lung, 74.7%; in the test on HOP-62 NSCLC, 77.5%; in the test with NCI-H460 lung it was 48.7%; with NCI-H522 lung, 56.3%. The growth is 75.8% in the test with A549/ATCC NSCLC; 77.4% in the test with 786-0 renal; 62.8% in the test with COLO 205 colon; 86.6% in the test on DU-145 prostate; 19.5% in the test with K-562 leukemia; 75.5% in the test on MALME-3M melanoma. Also, the growth with MDA-MB-231 breast was 69.3%; in the test on RXF 393 renal it was 83.7%; in the test on SF-268 CNS, 80.8%; with SF-295 CNS, 81%; in the test on SF-539 CNS, 76.6%; with UACC-257 melanoma it was 61.1%. Moreover, the growth in the test on M14 melanoma was 70.1%.
